Giardia kill: Giardia lamblia killing; Giardia lamblia trophozoite viability; activity change, % at 7.66 µM, hits read low; 340,000 tested, 0.15% active; AID 540267; in the data active = activity change below about -80%; inconclusive = between about -30% and that limit;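 note: parasites exposed to compound for two days anaerobically before the ATP read; % is set by controls: 0 for no effect and ±100 for the full control effect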
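Compounds were tested on trophozoites seeded at 100 cells/well and held 48 hrs at 37 deg C anaerobically. An ATP-based luminescent kit measured the remaining live cells.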
TGFb inhibitor: blocks TGF-b signaling. 410,000 tested, 1.2% active. HepG2 CAGA-GFP TGF-b/SMAD3 reporter, GFP fluorescence, 18 h; TGF-beta stimulated, 500 pg/mL final. Potency, µM (titrated, usually from 46.1 µM), inactives show at the highest dose activity, negative = inhibition, usual class: inhibitors; note: potency is the fitted concentration of half-maximal effect; % is set by controls: 0 for no effect and ±100 for the full control effect; nearly all actives have a fitted effect of over 65% in size
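Read-out: total well GFP (ex488/em500-530) summed from mean per-cell fluorescence. Cells: HEPG2 CAGA-GFP, 1% FBS DMEM, 18 h at 37 degrees C with 500 pg/mL final TGF-beta. Unstimulated wells served as the full-inhibition control; stimulated DMSO wells = 0%.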
IL1B secr inh: inhibitors of inflammasome signaling (IL-1 beta secretion) | activity change, % at 57.5 µM | AID 743279 | 360,000 tested, 4.7% active | THP-1 LPS/ATP IL-1B secretion, AlphaLISA, 16 h; stronger effect = lower value; in the data active = activity change below about -50%; inconclusive = mostly about -30% to -49%; note: % is set by controls: 0 for no effect and ±100 for the full control effect
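THP-1 cells pretreated 1 hr with compounds (up to 57.5 uM final), then stimulated with LPS (250 ng/mL final) plus ATP (1.25 mM final); secreted IL-1B measured by AlphaLISA after 16 hr, decreased signal indicating inhibition.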
HepG2 tox: counter-screen for TGF-b inhibitors: cytotoxicity in HepG2 cells | HepG2 CAGA-GFP viability, ATP luminescence, 18 h | Potency, µM (top dose mostly 46.1 µM), for the others: top-dose activity change, negative = cytotoxicity, most hits filed as cytotoxic | 410,000 tested, 0.76% active | AID 588856; note: potency is the fitted concentration of half-maximal effect
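CellTiter-Glo luminescence gave cytotoxicity after 18 hours at 37 degrees C. The cells were HepG2 CAGA-GFP in 1% FBS DMEM, stimulated with 500 pg/mL TGF-beta after compound addition. %Activity was normalised to no-cell wells (complete cell-killing) and DMSO (no toxicity), and curves were fitted and classified.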
HT1080NT lethal: kills 2HG-producing HT-1080-NT fibrosarcoma cells. HT-1080-NT fibrosarcoma viability, CellTiter-Glo ATP luminescence, 48 h. Potency, µM (highest dose often 46.1 µM), for the others: top-dose activity, negative = less viability, hits mostly cytotoxic. 360,000 tested, 1.6% active;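 note: NT is the 2HG producing partner of a matched IDH1 knockdown line; potency is the fitted concentration of half-maximal effect; 0% = DMSO-treated cells and -100% = media-only wells without cells; nearly all actives have a fitted effect of over 55% in size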
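Viability of the 2HG-overproducing fibrosarcoma line after 48 hours of compound exposure at 37 degrees C was determined by luminescence with CellTiter-Glo, and concentration-effect curves were then fitted and categorized.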
HT1080 IDH1KD tx: toxicity to HT-1080 IDH1 knockdown cells (counter line); HT-1080 IDH1 knockdown viability, ATP luminescence, 48 h; Potency, µM (titrated, usually from 46.1 µM), for inactives: top-dose activity, negative = toxicity, most hits filed as cytotoxic; 360,000 tested, 2% active;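 note: potency is the fitted concentration of half-maximal effect; 0% = DMSO wells and -100% = cell-free medium wells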
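Luminescent ATP read-out (CellTiter-Glo, 10 min at room temperature) after 48 h compound exposure at 37 °C gave viability of IDH1-knockdown HT-1080 cells. Activity was normalised to DMSO and cell-free wells, then fitted as concentration-response curves.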
Numbers without * were called inactive; ? = inconclusive; / = no result given; [ ] = another dose, or the depositor's remark. A selection: hits, their analogues and other compounds. The true share with any hit is near 6.5%. Unless noted, calls come from the whole dose curve; as a rule, active = well fitted curve in the direction sought with a large enough effect; inconclusive = small, poorly fitted or top-dose-only effect, or another doubt; inactive = no such curve, though single readings can be large; an effect the other way counts as inactive or inconclusive.

SMILES | Giardia kill | TGFb inhibitor | IL1B secr inh | HepG2 tox | HT1080NT lethal | HT1080 IDH1KD tx
Cc1cc2ccccn2c1C(=O)c1ccc(Cl)c([N+](=O)[O-])c1 | -28 | ? | -75* | -15% | -9% | -1%
COc1ccc(OCc2nnc(SCC(=O)N(C)Cc3ccccc3)n2N)cc1 | -5 | 1% | -2 | -80% | -5% | -2%
O=C(O)c1ccccc1C(=O)Nc1ccc(Nc2ccccc2)cc1 | / | -19% | ? | -29% | -13% | -7%
O=C(Nc1ccc2nc(-c3ccccc3)[nH]c2c1)c1cccs1 | 1 | ? | -65* | -54% | ? | 16%[9.24 µM]
CC(C)C[C@H]1CN([C@@H](Cc2ccccc2)CN2CCC[C@H]2CN2C(=O)C(=O)NC[C@@H]2Cc2ccc(O)cc2)C(=O)C(=O)N1CC1CCCCC1 | / | / | -94* | / | ? | ?
COc1ccccc1NC(=O)/C(C#N)=C/C=C/c1ccco1 | -4 | 2% | 23 | -4% | 1.8µM* | 1.4µM*
O=C(Nc1ccc(Cl)c(Cl)c1)Nc1nccs1 | -17 | ? | -10 | 11µM* | ? | ?
CNC(C)C(=O)NC(C(=O)N1CCCC1C(=O)NNc1ccccc1)C(C)C (stereo not drawn) | 36 | -9% | 20 | -39% | 1.3µM* | 2.3µM*
Cc1ccccc1-c1ccc(C(=O)NCc2ccccc2)o1 | -4 | 2% | -13 | 0% | -1% | 0%
Cc1noc2ncnc(Sc3ccc(Br)cc3)c12 | -8 | ? | -101* | -31% | -7% | ?
COc1ccc(NC(=O)C2Cc3c(-c4cccc(F)c4)ccnc3O2)cc1 (stereo not drawn) | / | 27% | -10 | -3% | -7% | ?
C=CCOC(=O)C1=C[C@H](c2csc3ccccc23)[C@@H](CCCO)[C@H](OCC)O1 | -15 | 10% | 24 | -20% | -14% | -7%
O=C(CCCl)Nc1cccc2cccnc12 | 3 | 7.1µM* | / | -90% | / | /
COc1ccccc1C1NC(c2ccc3c(c2)OCO3)=CC(c2cc(Cl)ccc2O)N1 (stereo not drawn) | -10 | ? | / | -30% | / | /
COCCN1Cc2cc3cc(C)ccc3nc2SC1=Nc1cccc(OC)c1 | -22 | ? | -3 | -43% | 4% | -2%
COc1ccc(CN(C(=O)c2nsc(Cl)c2Cl)C(C(=O)NC2CCCC2)c2ccc(C)cc2)cc1 (stereo not drawn) | -14 | ? | -22 | 13% | -27% | ?
O=C(CCl)Nc1cccc2ncccc12 | -4 | 14% | -99* | -27% | ? | ?
CC(C)[C@H](NC(N)=O)C(=O)Nc1cccc([N+](=O)[O-])c1 | -11 | 0.63µM* | 0 | 14% | 29% | 15%
O=C(COc1ccc(Br)cc1)Nc1ccc(C(=O)Nc2ccccc2C(=O)O)cc1 | -5 | -2% | 14 | -1% | -25% | 0%
CCOc1ccc(NC(=O)CCC(=O)NNC(=O)c2ccco2)cc1 | -10 | -7% | 23 | -10% | 4% | 2%
CSc1ccc(Cn2nnc(C(=O)Nc3ccc(C)cc3Cl)c2N)cc1 | / | -1% | / | -8% | / | /
CN(C)CCN(Cc1ccco1)C(=O)c1cc2c(s1)-c1ccccc1OC2 | / | ? | / | 13µM* | / | /
Cn1ccnc1C(=O)c1cccc([N+](=O)[O-])c1 | -8 | -21% | 5 | -16% | 17% | 6%
COc1ccccc1NC(=O)COc1ccc(Br)cc1CNC1CCCC1 | 8 | 1% | -86* | -29% | -21% | ?
CC(C)(C)OC(=O)N[C@@H](Cc1ccccc1)c1nnc(SCC(N)=O)o1 | 4 | -12% | 9 | -12% | -1% | -3%
SMILES | Giardia kill | TGFb inhibitor | IL1B secr inh | HepG2 tox | HT1080NT lethal | HT1080 IDH1KD tx
O=Cc1[nH]c2ccccc2c1N(C(=O)CCl)c1ccc([N+](=O)[O-])cc1 | 2 | ? | -67* | -55% | ? | ?
Cc1ccc(CSCCNC(=O)CN(c2cccc(C)c2C)S(=O)(=O)c2ccccc2)cc1 | / | 6% | / | -34% | / | /
CCNC(=S)N1CCN(CCN=CC2=C(O)CC(c3cccs3)CC2=O)CC1 (stereo not drawn) | 11 | -9% | 34 | -1% | 8% | -1%
Cc1ccc(Cl)cc1-c1cc(C(=O)NCc2cccc(Cl)c2)[nH]n1 | / | ? | -51* | -32% | ? | ?
COc1ccccc1CC(=O)c1ccccc1OC | 0 | 7% | -8 | 2% | 3% | -4%
COC(=O)c1ccc(NC(=O)Nc2nnc(N(C)C3CCCCC3)s2)cc1 | / | -17% | / | -5% | / | /
Cc1cc(C)n(-c2ccc(C(=O)Nc3ccc(S(=O)(=O)NCc4ccco4)cc3)cc2)n1 | 18 | ? | -54* | -22% | -22% | ?
COc1cccc(-c2nc(NCc3ccccc3)c3ccccc3n2)c1O | 36 | ? | 10 | -34% | ? | ?
Cc1ccc2c(c1)nnn2C1CCN(CC(=O)NCCc2ccccc2)CC1 | -1 | -26% | -68* | -31% | -1% | 4%
C/C(=N\NC(=O)Cc1cccn1C)c1ccc2ccccc2c1 | 13 | 32% | -61* | 0% | -15% | -15%
CCCS(=O)(=O)N1CCC(N2CCN(Cc3ccc(C)cc3)C(=O)C2=O)CC1 | / | 8% | / | 3% | / | /
CN(C)CCN(C(=O)c1ccccc1Cl)c1nc2c(Cl)cccc2s1 | 36 | -3% | -69* | -4% | -5% | 0%
CSc1nc2ccccc2cc1/C=C(\C#N)c1cccc(C)c1 | -13 | 0% | -1 | -13% | ? | 5.2µM*
CCOc1ccc(N2CC(c3nc4ccccc4n3CCOc3ccccc3)CC2=O)cc1 (stereo not drawn) | / | 16µM* | / | -24% | / | /
COc1ccc(OCC(=O)Nc2c(C(=O)N(CCN(C)C)Cc3ccco3)oc3ccccc23)cc1 | 6 | 22µM* | / | -51% | ? | ?
CCCS(=O)(=O)c1nc(S(=O)(=O)c2ccc(C)cc2)c(N2CCCCC2)s1 | / | -21% | -27 | -22% | 7% | 1%
CCC1CCCCN1S(=O)(=O)c1ccc2c(c1)CCN2C(=O)C1CCC1 (stereo not drawn) | -14 | 2% | -15 | -6% | ? | ?

High-throughput results from PubChem BioAssay.
